# Results filed as inconclusive are left out. Active and inactive are the calls of the source. Calls come from the whole dose curve; as a rule, active = well fitted cell-killing curve with a large enough effect in the repeat runs; inconclusive = weak or mixed curves; inactive = no such curve, though single readings can be large or run the other way.
# Assay: qHTS assay for identifying genotoxic compounds that show differential cytotoxicity against isogenic chicken DT40 cell lines with known DNA damage response pathways - Rad54/Ku70 mutant cell line (AID 743015); note: nearly all actives have a fitted effect of over 60% in size
# Conditions: DT40 Rad54/Ku70 mutant viability, CellTiter-Glo, 40 h; series mostly up to 66.8 µM; activity change, negative = cytotoxicity: at the top concentration
# % is set by controls: 0 for no effect and ±100 for the full control effect; potency is the fitted concentration of half-maximal effect.
SMILES,Potency,"activity change, negative = cytotoxicity"
Cc1ccc(Nc2nccc(N(C)c3ccc4c(C)n(C)nc4c3)n2)cc1S(N)(=O)=O,10.6 µM (active),
O=C(CS)OCCOC(=O)CS,61.1 µM (active),
Cc1ccccc1N1C(=O)c2cc(S(N)(=O)=O)c(Cl)cc2NC1C (stereo not drawn),inactive,
CC(CCc1ccc2c(c1)OCO2)NN (stereo not drawn),,0.655% (inactive)
CCCCCC=CCC=CCCCCCCCC(=O)OCC,,-3.65% (inactive)
CC(C)(O)c1ccccc1CC[C@@H](SCC1(CC(=O)O)CC1)c1cccc(/C=C/c2ccc3ccc(Cl)cc3n2)c1,,-10.8% (inactive)
CC1=NN(c2ccc(C(=O)O)cc2)C(=O)C1,,6.56% (inactive)
O=C(O)c1snc(Cl)c1Cl,61.1 µM (active),
O=C(N/N=C/c1ccc([N+](=O)[O-])o1)c1ccc(O)cc1,4.52 µM (active),
C[N+]1(C)CCC(=C(c2ccccc2)c2ccccc2)CC1,,-1.31% [at 30.7 µM] (inactive)
CC(=O)Nc1ccc(N)cc1,,1.46% [at 95.1 µM] (inactive)
C=CC(=C)CCCC(C)(C)OC(C)=O,,-0.455% (inactive)
C[C@@H]1C[C@H]2[C@@H]3CCC4=CC(=O)C=C[C@]4(C)[C@@]3(F)[C@@H](O)C[C@]2(C)[C@@]1(O)C(=O)CO,55.3 µM (active),
c1ccc(COCc2ccccc2)cc1,,10.3% [at 95.1 µM] (inactive)
CC1(C)O[C@@H]2C[C@H]3[C@@H]4CCC5=CC(=O)C=C[C@]5(C)[C@H]4[C@@H](O)C[C@]3(C)[C@]2(C(=O)CO)O1,,12.7% (inactive)
CC(C)C(OC(=O)c1ccccc1)C(C)(C)COC(=O)c1ccccc1 (stereo not drawn),24.3 µM (active),
ON(Cc1ccccc1)Cc1ccccc1,,-14.1% (inactive)
CCCCCCCCCCCC[N+](C)(C)CCCS(=O)(=O)[O-],27.6 µM (active),
CC(C)(C)C(=O)O,,0.586% [at 95.1 µM] (inactive)
Fc1c(F)c(F)c(Br)c(F)c1F,,-2.85% (inactive)
CCC(C)=O,,-0.674% (inactive)
CC1CC(=O)NN=C1c1ccc(NCC(C)(C)NCC(O)COc2cc(Cl)ccc2C#N)cc1 (stereo not drawn),0.668 µM (active),
CC(N)CN (stereo not drawn),,11.3% [at 95.1 µM] (inactive)
CCCCOC(=O)CCS,,1.44% (inactive)
CC[C@@H]([C@H](C)O)n1ncn(-c2ccc(N3CCN(c4ccc(OC[C@@H]5CO[C@@](Cn6cncn6)(c6ccc(F)cc6F)C5)cc4)CC3)cc2)c1=O,1.68 µM (active),
Cc1cc(S(=O)(=O)O)ccc1N=Nc1c(O)ccc2ccccc12,,-17.5% (inactive)
O=C(O)C(Cc1cc(I)c(O)c(I)c1)c1ccccc1 (stereo not drawn),,-0.371% (inactive)
Fc1ccccc1[C@@H](F)COC1CCC(Nc2ncnc3[nH]ncc23)CC1 (stereo partly drawn),12.2 µM (active),
